Laboratory results from the supplement of paper PMC10338343.
± gives the standard deviation.

Tested on: MILI (PIWIL2) piRISC loaded with L1MC piRNA (26 nt)
Assay: pre-steady-state target cleavage rate (min^-1); guide: L1MC piRNA 5'p-UAACUAAAUACUAUGCAAGCUGUAGG; higher = faster piRNA-guided slicing of the target
Conditions: auxiliary factor: 500 nM mouse GTSF1
Method in brief: (§1)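 Sequencing of uncleaved targets, normalised to depth and to weakly complementary targets, was the readout of this Cleave-'n-Seq assay. A transcribed, DNA-blocked target RNA library (0.1 nM) was mixed with 1 nM active affinity-purified piRISC carrying one synthetic guide, with or without 500 nM GTSF1 partner protein, in HEPES–potassium acetate buffer at 33 °C for 0–8 or 0–960 min. Three trials were pooled, k3 was capped at 0.0001 min^-1, and a burst-and-steady-state fit gave the pre-steady-state cleavage rate.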

Sequence | pre-steady-state target cleavage rate
UCCUGGAUGUCCUUUGCAUAGUAUUUAGUUA | 0.0866 ± 0.015
UCCUGGAACAGCAUGGAUAGUAUUUAGUUA | 0.243 ± 0.016
UCCUGGAUGAGCAUGCAUAGUAUUUAGUAA | 0.21 ± 0.024
UCCUGGAUCUGCUUGCAUAGUAUUUUGUUA | 0.092 ± 0.015
UCCUGGAUCAGACUUGCAUAGUAUUUAGUUA | 0.254 ± 0.015
UCCUGGAUGAGCUAGCAUAGUAUUUAGUUA | 0.2 ± 0.018
UCCUGGUAGUCCUUGCAUAGUAUUUAGUAA | 0.113 ± 0.025
UCCUGCUACAGCAUGCAUUGUAUUUAGUUA | 0.213 ± 0.02
UCCUGGUACACUUGCAUAGUAUUUAGUUA | 0.188 ± 0.024
UCCUGGAUGAGCUUGCAUAGUAUUUCAGUUA | 0.207 ± 0.048
UCCUGGAACAGCUUGCAUAGUAUUUACUUA | 0.0894 ± 0.017
UCCUGGAACACUUGCAUAGUAUUUAGUUA | 0.194 ± 0.017
UCCUGGAACAGCUUCAUAGUAUUUAGUUA | 0.252 ± 0.015
UCCUGGAACAUCUUGCAUAGUAUUUAGUUA | 0.244 ± 0.013
UCCUGGAUGUCGUGCAUAGUAUUUAGUUA | 0.115 ± 0.014

Same assay, conditions: auxiliary factor: none (no GTSF1)

Sequence | pre-steady-state target cleavage rate
UCCUGGAACUGCUUGCAUAGUAUAUAGUUA | 0.00491 ± 0.0025
UCCUGGAUGUGGAUGCAUAGUAUUUAGUUA | 0.00877 ± 0.0027
UCCUGGAUCAGCAUGCAUAGUAUUUAGUAA | 0.00355 ± 0.0026
UCCUGGAACAGCUUGAAUAGUAUUUAGUUA | 0.00657 ± 0.0025
UCCUGCAACUGCUUGCAUAGUAUUUAGUUA | 0.00581 ± 0.0026
UCCUGGAUGUGGUAGCAUAGUAUUUAGUUA | 0.00767 ± 0.0031
UCCUGGAUGACCUUGCAAAGUAUUUAGUUA | 0.00372 ± 0.0031
UCCUGGUAGAGCUUGCAUAGUAUUUAGUUA | 0.00842 ± 0.0022
UCCUGGAUGAGCGUUGCAUAGUAUUUAGUUA | 0.00904 ± 0.0031
UCCUGGAUGUGCUGCAUAGUAUUUAGUUA | 0.00895 ± 0.0024
UCCUGGAACAGCUUGCAUAGUAUUUACGUUA | 0.00654 ± 0.0028
UCCUGGAACAGCAUGCAAAGUAUUUAGUUA | 0.00836 ± 0.0026
UCCUGGAUCAGCUAGCAUAGUAUUUAGUAA | 0.00665 ± 0.0023
UCCUGGUACAGCUUGGAUAGUAAUUAGUUA | 0.00415 ± 0.0029
UCCUGGAUCAGCUUGCAUAGUAUUUAGAAA | 0.00292 ± 0.0023
UCCUGCUACACCUAGCAUAGUAUUUAGUUA | 0.00758 ± 0.0022
UCCUGCUAGCAGCUUGCAUAGUAUUUAGUUA | 0.00955 ± 0.0024
UCCUGCUACAGCUGUGCAUAGUAUUUAGUUA | 0.0081 ± 0.0032
UCCUGCAUCAGCUUGCAUAGUAUUUAGUAA | 0.00464 ± 0.0032
UCCUGGAAGAGCUUGCUUAGUAUUUAGUUA | 0.0109 ± 0.0029

Sequence | pre-steady-state target cleavage rate
UCCUGGAUGGGCUUGCAUAGUAUUUAGUUA | 0.0171 ± 0.0035
UCCUGGUACAGCUUGCAUAAUAUUUAGUUA | 0.0064 ± 0.0032
UCCUGGAUCUGCUUGCAUAGUAUUUAGUAA | 0.00457 ± 0.0021
UCCUCCAACAGGUUGCAUAGUAUUUAGUUA | 0.00862 ± 0.0019
UCCUGGAUGUCCUUUGCAUAGUAUUUAGUUA | 0.0072 ± 0.0024
UCCUGGAACAGCAUGGAUAGUAUUUAGUUA | 0.00742 ± 0.0028
UCCUGGAUGAGCAUGCAUAGUAUUUAGUAA | 0.00494 ± 0.0024
UCCUGGAUCUGCUUGCAUAGUAUUUUGUUA | 0.00429 ± 0.0026
UCCUGGAUCAGACUUGCAUAGUAUUUAGUUA | 0.00843 ± 0.0023
UCCUGGAUGAGCUAGCAUAGUAUUUAGUUA | 0.00679 ± 0.0019
UCCUGGUAGUCCUUGCAUAGUAUUUAGUAA | 0.00362 ± 0.003
UCCUGCUACAGCAUGCAUUGUAUUUAGUUA | 0.00734 ± 0.0026
UCCUGGUACACUUGCAUAGUAUUUAGUUA | 0.00665 ± 0.0026
UCCUGGAUGAGCUUGCAUAGUAUUUCAGUUA | 0.00415 ± 0.0028
UCCUGGAACAGCUUGCAUAGUAUUUACUUA | 0.003 ± 0.0029
UCCUGGAACACUUGCAUAGUAUUUAGUUA | 0.00651 ± 0.0021
UCCUGGAACAGCUUCAUAGUAUUUAGUUA | 0.00361 ± 0.0026
UCCUGGAACAUCUUGCAUAGUAUUUAGUUA | 0.0108 ± 0.0028
UCCUGGAUGUCGUGCAUAGUAUUUAGUUA | 0.00386 ± 0.0022

Tested on: EfPiwi piRISC loaded with L1MC piRNA (26 nt)
Assay: pre-steady-state target cleavage rate (min^-1); auxiliary factor: 500 nM Ephydatia muelleri Gtsf1; guide: L1MC piRNA 5'p-UAACUAAAUACUAUGCAAGCUGUAGG; MIWI and MILI are mouse PIWI proteins and EfPiwi is from a freshwater sponge; tags in brackets are library labels; higher = faster piRNA-guided slicing of the target
Conditions: not given
Method in brief: as §1

Sequence | pre-steady-state target cleavage rate
UCCUGGAACUGCUUGCAUAGUAUAUAGUUA | 0.0584 ± 0.021
UCCUGGAUGUGGAUGCAUAGUAUUUAGUUA | 0.00943 ± 0.0037
UCCUGGAUCAGCAUGCAUAGUAUUUAGUAA | 0.00497 ± 0.0029
UCCUGGAACAGCUUGAAUAGUAUUUAGUUA | 0.0656 ± 0.017
UCCUGCAACUGCUUGCAUAGUAUUUAGUUA | 0.0198 ± 0.0044
UCCUGGAUGUGGUAGCAUAGUAUUUAGUUA | 0.00356 ± 0.0033
UCCUGGAUGACCUUGCAAAGUAUUUAGUUA | 0.00391 ± 0.0037
UCCUGGUAGAGCUUGCAUAGUAUUUAGUUA | 0.0138 ± 0.0044
UCCUGGAUGAGCGUUGCAUAGUAUUUAGUUA | 0.00582 ± 0.0034
UCCUGGAUGUGCUGCAUAGUAUUUAGUUA | 0.00571 ± 0.0034
UCCUGGAACAGCUUGCAUAGUAUUUACGUUA | 0.00579 ± 0.0024
UCCUGGAACAGCAUGCAAAGUAUUUAGUUA | 0.0163 ± 0.0061
UCCUGGAUCAGCUAGCAUAGUAUUUAGUAA | 0.00362 ± 0.0032
UCCUGGUACAGCUUGGAUAGUAAUUAGUUA | 0.00316 ± 0.0025
UCCUGGAUCAGCUUGCAUAGUAUUUAGAAA | 0.00346 ± 0.0016
UCCUGCUACACCUAGCAUAGUAUUUAGUUA | 0.0171 ± 0.0054
UCCUGCUAGCAGCUUGCAUAGUAUUUAGUUA | 0.0598 ± 0.016
UCCUGCUACAGCUGUGCAUAGUAUUUAGUUA | 0.00927 ± 0.0026
UCCUGCAUCAGCUUGCAUAGUAUUUAGUAA | 0.00847 ± 0.0021
UCCUGGAAGAGCUUGCUUAGUAUUUAGUUA | 0.0135 ± 0.0043

Sequence | pre-steady-state target cleavage rate
UCCUGGAUGGGCUUGCAUAGUAUUUAGUUA | 0.0238 ± 0.0063
UCCUGGUACAGCUUGCAUAAUAUUUAGUUA | 0.00307 ± 0.0027
UCCUGGAUCUGCUUGCAUAGUAUUUAGUAA | 0.1 ± 0.038
UCCUCCAACAGGUUGCAUAGUAUUUAGUUA | 0.0491 ± 0.011
UCCUGGAUGUCCUUUGCAUAGUAUUUAGUUA | 0.00785 ± 0.0043
UCCUGGAACAGCAUGGAUAGUAUUUAGUUA | 0.00527 ± 0.0017
UCCUGGAUGAGCAUGCAUAGUAUUUAGUAA | 0.00596 ± 0.0037
UCCUGGAUCUGCUUGCAUAGUAUUUUGUUA | 0.0153 ± 0.0053
UCCUGGAUCAGACUUGCAUAGUAUUUAGUUA | 0.0293 ± 0.009
UCCUGGAUGAGCUAGCAUAGUAUUUAGUUA | 0.00597 ± 0.002
UCCUGGUAGUCCUUGCAUAGUAUUUAGUAA | 0.00627 ± 0.0035
UCCUGCUACAGCAUGCAUUGUAUUUAGUUA | 0.0119 ± 0.0032
UCCUGGUACACUUGCAUAGUAUUUAGUUA | 0.00407 ± 0.0024
UCCUGGAUGAGCUUGCAUAGUAUUUCAGUUA | 0.00264 ± 0.0023
UCCUGGAACAGCUUGCAUAGUAUUUACUUA | 0.00514 ± 0.0038
UCCUGGAACACUUGCAUAGUAUUUAGUUA | 0.0107 ± 0.0034
UCCUGGAACAGCUUCAUAGUAUUUAGUUA | 0.0107 ± 0.0034
UCCUGGAACAUCUUGCAUAGUAUUUAGUUA | 0.0653 ± 0.016
UCCUGGAUGUCGUGCAUAGUAUUUAGUUA | 0.00802 ± 0.003
